Experimental data as given in PubChem BioAssay AID1159580 (chemical genetic matrix, 2015).
In all, about 5,500 compounds went through this assay and about 2,000 (36%) were called active. Another 18% or so got no clear call; they are omitted. Rule as the data show it: active = normalized growth mostly below about 0.91 (no sharp cut-off); inconclusive = no clear call, values can overlap the other calls; inactive = mostly above about 0.92. The list shows a part of the results.

Test: chemical genetic growth profiling, strain panel (AID 1159580);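 also: tested at 20 µM; growth read once vehicle control cultures reached saturation at 30 °C; 1 = growth at the plate median or of vehicle wells; lower values mean less growth of the strain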
Settings: growth OD

Measured: normalized growth

OC(c1cc(C(F)(F)F)nc2c(C(F)(F)F)cccc12)C1CCCCN1 (stereo not drawn)
inactive: S. cerevisiae deletion strains, locus YJR066W, strain TOR1, hits give low values 0.936 | S. cerevisiae deletion strains, locus YJR075W, strain HOC1, hits give low values 0.978 | S. cerevisiae deletion strains, locus YKL009W, strain mrt4, hits give low values 0.987 | S. cerevisiae deletion strains, locus YKL068W, hits give low values 0.99 | S. cerevisiae deletion strains, locus YKL085W, strain MDH1 (second series), hits give low values 0.989 | S. cerevisiae deletion strains, locus YKL085W, strain MDH1, hits give low values 0.989 | S. cerevisiae deletion strains, locus YKL160W, strain elf1, hits give low values 0.99 | S. cerevisiae deletion strains, locus YKL190W, strain CNB1, hits give low values 0.99 | S. cerevisiae deletion strains, locus YKR001C, strain vps1, hits give low values 1 | S. cerevisiae deletion strains, locus YKR026C, strain gcn3, hits give low values 1.01 | S. cerevisiae deletion strains, locus YKR091W, strain srl3, hits give low values 1 | S. cerevisiae deletion strains, locus YLL001W, strain dnm1, hits give low values 1 | S. cerevisiae deletion strains, locus YLL026W, hits give low values 1.01 | S. cerevisiae deletion strains, locus YLL041C, strain sdh2, hits give low values 1.02 | S. cerevisiae deletion strains, locus YLR027C, strain aat2, hits give low values 0.996 | S. cerevisiae deletion strains, locus YLR039C, strain RIC1, hits give low values 1.12 | S. cerevisiae deletion strains, locus YLR058C, strain SHM2, hits give low values 0.991 | S. cerevisiae deletion strains, locus YLR102C, strain apc9, hits give low values 0.991 | S. cerevisiae deletion strains, locus YLR113W, strain HOG1, hits give low values 0.93 | S. cerevisiae deletion strains, locus YLR221C, strain rsa3, hits give low values 1.02 | S. cerevisiae deletion strains, locus YLR258W, strain gsy2, hits give low values 1.01 | S. cerevisiae deletion strains, locus YLR262C, strain YPT6 (second series), hits give low values 1.11 | S. cerevisiae deletion strains, locus YLR262C, strain YPT6, hits give low values 1.15 | S. cerevisiae deletion strains, locus YLR268W, strain sec22, hits give low values 0.975 | S. cerevisiae deletion strains, locus YLR320W, strain mms22, hits give low values 1.01 | S. cerevisiae deletion strains, locus YLR330W, strain CHS5, hits give low values 0.992 | S. cerevisiae deletion strains, locus YLR342W, strain FKS1 (second series), hits give low values 0.962 | S. cerevisiae deletion strains, locus YLR342W, strain FKS1, hits give low values 1.01 | S. cerevisiae deletion strains, locus YLR357W, strain rsc2, hits give low values 1.09 | S. cerevisiae deletion strains, locus YLR370C, strain arc18, hits give low values 1 | S. cerevisiae deletion strains, locus YLR371W, strain rom2, hits give low values 0.988 | S. cerevisiae deletion strains, locus YLR384C, strain iki3, hits give low values 1.01 | S. cerevisiae deletion strains, locus YLR418C, strain cdc73, hits give low values 0.931 | S. cerevisiae deletion strains, locus YML016C, strain PPZ1, hits give low values 0.989 | S. cerevisiae deletion strains, locus YML032C, strain rad52, hits give low values 0.978 | S. cerevisiae deletion strains, locus YML120C, strain ndi1, hits give low values 1 | S. cerevisiae deletion strains, locus YML124C, strain tub3, hits give low values 0.99 | S. cerevisiae deletion strains, locus YMR058W, strain fet3, hits give low values 0.997 | S. cerevisiae deletion strains, locus YMR078C, strain ctf18, hits give low values 0.994 | S. cerevisiae deletion strains, locus YMR125W, strain sto1, hits give low values 1 | S. cerevisiae deletion strains, locus YMR129W, hits give low values 0.997 | S. cerevisiae deletion strains, locus YMR205C, strain PFK2, hits give low values 1.01 | S. cerevisiae deletion strains, locus YMR223W, strain ubp8, hits give low values 0.973 | S. cerevisiae deletion strains, locus YMR231W, strain pep5, hits give low values 1.01 | S. cerevisiae deletion strains, locus YMR307W, strain GAS1, hits give low values 0.869 | S. cerevisiae deletion strains, locus YNL067W, strain RPL9B, hits give low values 0.981 | S. cerevisiae deletion strains, locus YNL071W, strain lat1, hits give low values 1.02 | S. cerevisiae deletion strains, locus YNL183C, strain NPR1, hits give low values 0.93 | S. cerevisiae deletion strains, locus YNL209W, strain ssb2, hits give low values 0.996 | S. cerevisiae deletion strains, locus YNL233W, strain BNI4, hits give low values 0.959 | S. cerevisiae deletion strains, locus YNL248C, strain rpa49, hits give low values 0.999 | S. cerevisiae deletion strains, locus YNL250W, strain rad50, hits give low values 0.986 | S. cerevisiae deletion strains, locus YNL271C, strain bni1, hits give low values 0.985 | S. cerevisiae deletion strains, locus YNL298W, strain CLA4, hits give low values 0.995 | S. cerevisiae deletion strains, locus YNL307C, strain MCK1, hits give low values 0.992 | S. cerevisiae deletion strains, locus YNL322C, strain KRE1 (second series), hits give low values 0.988 | S. cerevisiae deletion strains, locus YNL322C, strain KRE1, hits give low values 0.987 | S. cerevisiae deletion strains, locus YNR049C, strain mso1, hits give low values 1.01 | S. cerevisiae deletion strains, locus YNR052C, strain pop2, hits give low values 0.99 | S. cerevisiae deletion strains, locus YOL006C, strain TOP1, hits give low values 0.993 | S. cerevisiae deletion strains, locus YOL012C, strain htz1 0.986 | S. cerevisiae deletion strains, locus YOL147C, strain pex11, hits give low values 1.01 | S. cerevisiae deletion strains, locus YOR001W, strain rrp6, hits give low values 0.999 | S. cerevisiae deletion strains, locus YOR061W, strain CKA2, hits give low values 0.991 | S. cerevisiae deletion strains, locus YOR069W, strain VPS5, hits give low values 0.997 | S. cerevisiae deletion strains, locus YOR070C, strain gyp1, hits give low values 1.01 | S. cerevisiae deletion strains, locus YOR080W, strain dia2, hits give low values 1.02 | S. cerevisiae deletion strains, locus YOR083W, strain WHI5, hits give low values 1.03 | S. cerevisiae deletion strains, locus YOR106W, strain vam3, hits give low values 1.02 | S. cerevisiae deletion strains, locus YOR136W, strain idh2, hits give low values 0.988 | S. cerevisiae deletion strains, locus YOR144C, strain elg1, hits give low values 0.991 | S. cerevisiae deletion strains, locus YOR184W, strain ser1, hits give low values 0.997 | S. cerevisiae deletion strains, locus YOR231W, strain MKK1, hits give low values 0.959 | S. cerevisiae deletion strains, locus YOR265W, strain rbl2, hits give low values 1 | S. cerevisiae deletion strains, locus YOR270C, strain vph1, hits give low values 1.04 | S. cerevisiae deletion strains, locus YOR290C, strain snf2, hits give low values 0.991 | S. cerevisiae deletion strains, locus YOR316C, strain cot1, hits give low values 0.994 | S. cerevisiae deletion strains, locus YPL051W, strain arl3, hits give low values 1.01 | S. cerevisiae deletion strains, locus YPL078C, strain atp4, hits give low values 1 | S. cerevisiae deletion strains, locus YPL106C, strain sse1, hits give low values 0.999 | S. cerevisiae deletion strains, locus YPL240C, strain hsp82, hits give low values 1 | S. cerevisiae deletion strains, locus YPL256C, strain CLN2, hits give low values 0.946 | S. cerevisiae deletion strains, locus YPR119W, strain clb2, hits give low values 0.99 | S. cerevisiae deletion strains, locus YPR141C, strain kar3, hits give low values 0.988 | S. cerevisiae deletion strains, locus YPR163C, strain tif3, hits give low values 0.999 | S. cerevisiae deletion strains, locus YPR167C, strain met16, hits give low values 0.993 | S. cerevisiae deletion strains, strain wtn01, hits give low values 0.96 | S. cerevisiae strains, strain wild type, hits give low values 0.983
